# Data taken from PubChem BioAssay AID1671190 (National Center for Advancing Translational Sciences (NCATS), 2021).
# Among all 580,000 compounds or so, about 6,100 (1.1%) were called active. Inconclusive results (about 15%) are left out. The call rests on the fitted dose curve; in most records, active means well fitted inhibition curve with a large enough effect; inconclusive means small, poorly fitted or top-dose-only effect, or another doubt; inactive means no such curve, though single readings can be large or run the other way. What follows is part of a selection rich in actives, with near analogues and random picks from the rest. A call without a number means that no potency is given here.
# Target: Polyunsaturated fatty acid lipoxygenase ALOX12 (Homo sapiens) (UniProt P18054)
# Sequence (P18054 whole entry, looked up): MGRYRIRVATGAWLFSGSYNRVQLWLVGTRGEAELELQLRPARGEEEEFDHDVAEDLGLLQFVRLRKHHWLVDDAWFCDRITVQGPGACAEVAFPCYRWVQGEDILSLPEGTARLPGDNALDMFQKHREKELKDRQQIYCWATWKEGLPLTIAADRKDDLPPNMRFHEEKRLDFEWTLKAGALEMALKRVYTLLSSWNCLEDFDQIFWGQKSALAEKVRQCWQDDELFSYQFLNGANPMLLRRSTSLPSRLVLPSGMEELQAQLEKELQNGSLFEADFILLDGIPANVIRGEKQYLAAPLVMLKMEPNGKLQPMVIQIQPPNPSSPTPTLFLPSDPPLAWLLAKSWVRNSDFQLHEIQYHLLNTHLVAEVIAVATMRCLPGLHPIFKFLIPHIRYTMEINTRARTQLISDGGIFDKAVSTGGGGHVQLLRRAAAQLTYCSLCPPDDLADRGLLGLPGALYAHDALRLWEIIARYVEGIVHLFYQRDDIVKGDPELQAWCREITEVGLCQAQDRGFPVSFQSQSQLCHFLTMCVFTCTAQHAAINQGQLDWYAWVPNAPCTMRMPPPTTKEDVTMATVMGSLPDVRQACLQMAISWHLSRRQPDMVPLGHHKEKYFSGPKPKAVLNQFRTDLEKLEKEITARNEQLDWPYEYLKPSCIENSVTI
# Assay: Primary qHTS assay for inhibitors of human arachidonate 12S-lipoxygenase (ALOX12): Round 2
# Conditions: purified 12hLO, xylenol orange hydroperoxide absorbance; series mostly up to 108 µM
# Outline: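 Purified human 12hLO at 150 nM in 25 mM Hepes, 0.01% Triton X-100, pH 7.0, preincubated 15 min at room temperature with compound. Reaction started with 40 uM arachidonic acid, 30 min at room temperature. Hydroperoxide measured by Fe-xylenol orange, 573/405 nm absorbance ratio.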
# Potency means the concentration at half of the fitted maximal effect.
Compound,Potency,"activity change, negative = inhibition"
COc1cc(CN2C[C@@H](CO)[C@H](c3nc(C)no3)C2)ccc1F,inactive,–
O=C(NC(=S)Nc1ccccc1C(=O)O)c1ccc(-c2ccc(Br)cc2)o1,10 µM (active),–
CCN1CCN(C(=O)c2cc3cc(Cl)cc(Cl)c3oc2=O)CC1,inactive,–
CC(=O)c1ccccc1NCC(=O)NCC(F)(F)F,inactive,–
COc1ccc(C2CCCCCN2C(=O)CCn2ncc(=O)c3ccccc32)cc1 (stereo not given),inactive,–
Cc1ccc(S(=O)(=O)N2CCN(C(=O)c3cccs3)CC2)cc1,inactive,–
CCN(CC)C(=O)CSc1ncc(-c2ccc(Br)cc2)o1,inactive,–
CCN1/C(=C\c2ccc3ccccc3[n+]2CC)Sc2cc(C)ccc21,35.5 µM (active),–
CC(C)N(C(=O)COC(=O)/C=C/c1cccc2cccnc12)c1ccccc1,inactive,–
CC(O)CNCCOc1cccc(Oc2ccccc2)c1 (stereo not given),inactive,–
NC(=O)c1cccc(NC(=O)c2cccc3cccnc23)c1,inactive,–
Cc1cccc(NC(=O)c2ccc3nc(C(C)C)oc3c2)c1C,inactive,–
Cc1ccc2cccc(NC(=O)c3ccccc3C)c2n1,inactive,–
COc1ccc2cc(C(=O)N3CCN(S(=O)(=O)c4ccccc4C(F)(F)F)CC3)c(C)nc2c1,inactive,–
O=C(Cc1ccccc1)Nc1sc2c(c1C(=O)Nc1ccc(Br)cc1)CCC2,inactive,–
COc1ccc(CCNc2ncnc3c2cnn3-c2ccc(C)cc2)cc1,28.2 µM (active),–
CC(=O)NC(C(=O)NC(C)c1cccc(Cl)c1)C(C)C (stereo not given),inactive,–
CCC(CO)Oc1cc(NC(=O)c2ccc(Cl)cc2)c2ncn(C(C)C)c2c1 (stereo not given),3.16 µM (active),–
Cc1ccc(-c2cc(N3CCCN(C(=O)COc4ccccc4)CC3)n[nH]2)cc1C,inactive,–
COc1ccccc1NC(=O)C(=O)NCc1ccccc1,inactive,–
CCCCCn1nc(C(=O)Nc2ccccc2OCC)c2ccccc2c1=O,inactive,–
COC(=O)C(NC(C)=O)(Nc1nc2c(s1)CCCC2)C(F)(F)F (stereo not given),17.8 µM (active),–
COc1ccc2c(C)c(CC(=O)NCCc3ccccc3)c(=O)oc2c1,inactive,–
CCOC(=O)N1CCN(Cc2nc3c(c(=O)[nH]c(=O)n3C)n2Cc2ccc(F)cc2)CC1,inactive,–
COc1cccc2cc(/C=C(/C#N)c3nc4ccccc4[nH]3)oc12,inactive,–
C/C(=N\NC(=S)Nc1ccc(C)cc1)c1cc2ccccc2o1,25.1 µM (active),–
CCOc1ccc(C(=O)NCc2n[nH]c(=O)c3ccccc23)cc1OCC,inactive,–

Compound,Potency,"activity change, negative = inhibition"
Cc1ccc2nc(N3C(=O)C(O)=C(C(=O)c4ccco4)C3c3cccc(O)c3)sc2c1 (stereo not given),25.1 µM (active),–
CCC(CC)C(=O)Nc1cccc(C(=O)N2CCCC2)c1,inactive,–
Cc1ccc(NC(=S)Nc2ncccc2C)c(C)c1,8.91 µM (active),–
COc1ccccc1C(=O)N1CCc2c(nc3cc(-c4ccccc4Cl)[nH]n3c2=O)C1,inactive,–
Cc1ccc(C)c(NC(=S)NNC=O)c1,inactive,–
Cc1ccc(-c2nnc(SCc3ncc(-c4ccccc4)o3)o2)cc1,inactive,–
O=C(c1ccccc1)c1cccn1CC(=O)N1CCN(c2ccc(F)cc2)CC1,inactive,–
CC(C)(C)c1ccc2c(c1)OCCOCCOCCOc1ccc(C(C)(C)C)cc1OCCOCCOCCO2,inactive,–
S=C(NCCc1ccc(Cl)cc1)Nc1ccc(Oc2ccccc2)cc1,17.8 µM (active),–
Cc1nn(CCc2nc(-c3ccccc3F)cs2)c2[nH]c(=O)cc(C(F)(F)F)c12,7.08 µM (active),–
COCCCNC(=O)c1ccc(-c2c(C)noc2C)c2ccoc12,inactive,–
N#CC1(Nc2ccc3c4c(cccc24)CC3)CCCCC1,31.6 µM (active),–
COc1cccc(-c2nc(SCC(=O)Nc3nccs3)c(-c3ccc(Cl)cc3)[nH]2)c1,inactive,–
Cc1ccc(S(=O)(=O)n2nc(-c3ccc(Cl)cc3)nc2NCc2ccccc2)cc1,inactive,–
O=C(Cc1ccc(Cl)cc1)NN=C1CCC(c2ccccc2)CC1 (stereo not given),inactive,–
COc1cc(Nc2nc3ccccc3nc2NS(=O)(=O)c2ccc(C)cc2)cc(OC)c1,inactive,–
O=C(/C=C/c1ccc(Cl)c([N+](=O)[O-])c1)c1cccnc1,17.8 µM (active),–
S=c1[nH]nc2c3c4c(sc3ncn12)CCCC4,0.562 µM (active),–
CCN(CC)C(=O)C1=C(C)N=C2SC=C(CC(=O)NCc3ccco3)N2C1c1ccccc1F (stereo not given),inactive,–
Cc1ccc(N2C(=O)C3N=NN(CC(=O)N4N=C(c5cccc6ccccc56)CC4c4ccccc4)C3C2=O)cc1 (stereo not given),inactive,–
COc1ccccc1NC(=O)c1cc2c(OC)c(OC)c(OC)cc2[nH]1,inactive,–
CC(C)CNC(=O)NC1=C(C#N)C(C)(C)Cc2ccccc21,inactive,–
O=C(NCc1ccccc1)c1cccc(NC(=O)C2CCCCC2)c1,inactive,–
c1ccc(CN2CCc3c(sc4c3c(N3CCOCC3)nc3nnnn34)C2)cc1,inactive,–
C[C@@H](NC(=O)c1cccnc1)c1c(-c2ccc(F)cc2)noc1C(=O)O,39.8 µM (active),–
Cc1ccc(-c2nn(-c3ccccc3)cc2/C=C2\SC(=S)N(CCCCCC(=O)O)C2=O)o1,31.6 µM (active),–
O=C(O)C(c1ccccc1)N1C(=O)/C(=C\c2ccc(-c3cccc(Cl)c3)o2)SC1=S (stereo not given),2 µM (active),–

Compound,Potency,"activity change, negative = inhibition"
CCc1nn2c(=O)cc(CNc3cc(F)ccc3F)nc2s1,inactive,–
C=CCNCc1ccc(Cl)c(Cl)c1,inactive,–
C#CCOC(=O)c1cccc(C(=O)O)c1,inactive,–
FC(F)(F)c1ccc(-n2cn[nH]c2=S)cc1,inactive,–
O=C1C(=O)N(CCCN2CCOCC2)C(c2ccc([N+](=O)[O-])cc2)/C1=C(\O)c1ccc2c(c1)OCCO2 (stereo not given),inactive,–
Cc1ccc([C@H]2N[C@]3(CCCN(Cc4ccccc4)C3=O)[C@H]3C(=O)N(Cc4ccccc4)C(=O)[C@@H]23)cc1,inactive,–
O=C(CSCc1ccc(Cl)cc1)N1CCCCC1,inactive,–
O=C(NC1C2CC3CC(C2)CC1C3)c1cccc(Br)c1 (stereo not given),inactive,–
CN1CCN(C(=O)c2cccc(C(F)(F)F)c2)CC1,inactive,–
O=C(NC1CCNC1)C1CCN(c2nc(-c3ccccc3)nc3c2CCC3)CC1 (stereo not given),inactive,–
CCOc1ccc(C(=O)N(CCN(C)C)CC(=O)OC(C)(C)C)cc1,inactive,–
CCCCN1CC(C(=O)Nc2ccc(C(=O)Nc3ccccc3F)cc2)CC1=O (stereo not given),inactive,–
COc1cccc(/C=C2\Oc3cc(OS(=O)(=O)c4ccc(C)cc4)ccc3C2=O)c1OC,inactive,–
Cc1noc(/C=C/c2ccco2)c1S(=O)(=O)N1CCC(C(=O)N2CCc3ccccc32)CC1,14.1 µM (active),–
Cc1ccc(C(=O)N2CCC(c3n[nH]c(=O)n3Cc3ccc(F)cc3)CC2)cc1,inactive,–
COc1cc(Cl)c(C)cc1NC(=O)[C@@H]1CCCN1C(=O)c1cccs1,inactive,–
O=C(Nc1nc2c(s1)CCCC2)c1ccccc1F,inactive,–
NS(=O)(=O)c1ccc(CCNc2ncnc3c2cnn3-c2ccccc2Cl)cc1,inactive,–
CCN1CCC2(CC1)N=C(c1ccc(F)cc1)C(=S)N2C(=O)c1ccc(C)cc1,50.1 µM (active),–
CCc1ccc(-n2ccc3nc(N4CCc5ccccc5C4)ncc3c2=O)cc1,39.8 µM (active),–
COCC1CN(Cc2cn(C)c3ccc(OC)cc23)CC12CCNCC2 (stereo not given),inactive,–
CCCCc1c(C)nc2c(C)cccc2c1SCC(=O)O,inactive,–
O=C(C[C@@H]1CCNC[C@@H]1Cc1cc(-c2ccc(F)cc2)on1)NCCN1CCOCC1,–,10.7% [at 176 µM] (inactive)
CCN(CC)C(=O)[C@@H](C)C1CC[C@@]2(C)Cc3sc(N)nc3[C@@H](C)[C@@H]2[C@H]1O (stereo not given in full),–,48% [at 176 µM] (inactive)
Cc1ccccc1N/N=C/c1ccc(N2CCOCC2)cc1,7.08 µM (active),–
CC(=O)C1=C(C)N(Cc2ccccc2)C(=S)NC1c1cccc(Br)c1 (stereo not given),44.7 µM (active),–
CC(C)(C)NC(=O)C(Sc1ccccc1)c1ccccc1 (stereo not given),inactive,–

Compound,Potency,"activity change, negative = inhibition"
COc1ccc(NC(=O)c2ccc(Br)o2)cc1NC(=O)c1ccccc1C,inactive,–
CC(=O)c1c(N2CCOCC2)nc(=S)n(-c2cc(C)ccc2C)c1C,inactive,–
Cc1cc2oc(C(=O)Nc3ccc(S(=O)(=O)N4CCCC(C)C4)cc3)cc(=O)c2cc1C (stereo not given),inactive,–
CSCCC(=O)NCc1ccccc1F,inactive,–
CCCCOc1cc(O)c2c(=O)cc(-c3ccccc3)oc2c1,inactive,–
CCOC(=O)c1ccc(NC(=O)c2c(NCc3cccs3)sc3c2CCCC3)cc1,inactive,–
O=C(Nc1ccc2nc(N3CCCC3)sc2c1)c1ccc(F)cc1,inactive,–
CC1CCN(S(=O)(=O)c2ccc3c(ccc(=O)n3CC(=O)NCc3ccccn3)c2)CC1,inactive,–
C=CCNc1nc(C)nc(OC)n1,inactive,–
Cc1nnc(C(=O)Nc2ccc(C(=O)NCc3ccc4c(c3)OCO4)cc2)s1,inactive,–
Cc1ccc(/C=C/C(=O)Nc2ccc([N+](=O)[O-])c(NC(=O)/C=C/c3ccc(C)o3)c2)o1,6.31 µM (active),–
CCc1cccc2c(C(=O)CSc3nncn3C(C)C)c[nH]c12,inactive,–
O=C(Cc1csc(-c2ccccc2Cl)n1)Nc1nccs1,inactive,–
Cc1nn2c(c1-c1ccnn1C(C)C)N(C(=O)c1ccc(Oc3ccccc3)cc1)CCC2,inactive,–
COC(=O)CNC(=O)c1cccc(C(F)(F)F)c1,inactive,–
c1ccc(CNc2ncncc2-c2cccnc2)cc1,39.8 µM (active),–
CCOc1ccc(N2CC(NC(=O)CC(C)(C)C)CC2=O)cc1 (stereo not given),inactive,–
CC1(C)NC(=O)N(CCCC(=O)Nc2cccc3cccnc23)C1=O,inactive,–
COc1cc(C2/C(=C(\O)c3ccc4c(c3)CC(C)O4)C(=O)C(=O)N2c2nnc(C)s2)cc(OC)c1OC (stereo not given),inactive,–
COc1ccc2c(C)c(-c3cccc4ccccc34)c(=O)oc2c1,inactive,–
Cc1ccc(N(CC(=O)Nc2cc(C)cc(C)c2)S(=O)(=O)c2cccc3nonc23)cc1,inactive,–
CN(Cc1ccccc1N1CCCC1)C(=O)c1ccc(S(=O)(=O)N2CCOCC2)cc1,inactive,–
CN(C)c1ncnc2sc3c(c12)CCN(Cc1ccccc1)C3,inactive,–
COc1cc(/C=C/C(N)=O)cc(OC)c1OC,inactive,–
